Results published in PubChem BioAssay (NCI).
The panel holds about 79,000 compounds, 15% with a hit somewhere; the sample as a whole holds those more often. Unmarked numbers belong to inactive results. Active and inactive are the calls of the source. Cut-off read from the data, not from the text of the source: active = growth inhibition above about 70%; inactive = the rest.

Legend:
[1] = NCI Yeast Anticancer Drug Screen. Data for the rad50 strain (AID 155);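 note: 0% = growth of vehicle-only cultures of the same strain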; details: S. cerevisiae rad50 strain growth inhibition; at 50.0 µM; stronger effect = higher value
Method in brief: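 Yeast carrying a defined DNA repair defect were exposed to test compounds, and growth was compared with vehicle-treated controls to give percent inhibition.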

[2] = NCI Yeast Anticancer Drug Screen. Data for the mec2-1 strain (AID 157); details: S. cerevisiae mec2-1 strain, at 50.0 µM, stronger effect = higher value
Method in brief: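 Vehicle-treated cultures served as reference for growth inhibition of compound-exposed mec2-1 yeast.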

[3] = NCI Yeast Anticancer Drug Screen. Data for the sgs1 mgt1 strain (AID 161);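 note: 0% = growth of cultures given vehicle only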; details: S. cerevisiae sgs1 mgt1 strain, at 50.0 µM, stronger effect = higher value
Method in brief: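 Mutant yeast exposed to compound; growth scored against vehicle-only wells.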

[4] = NCI Yeast Anticancer Drug Screen. Data for the cln2 rad14 strain (AID 165);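 note: 0% = growth equal to vehicle treated cultures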; details: S. cerevisiae cln2 rad14 strain, at 50.0 µM, stronger effect = higher value
Method in brief: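 Each compound was tested on cln2 rad14 yeast. Inhibition of growth was calculated against vehicle-exposed controls.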

[5] = NCI Yeast Anticancer Drug Screen. Data for the bub3 strain (AID 167); details: S. cerevisiae bub3 mutant strain, at 50.0 µM, stronger effect = higher value
Method in brief: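 Compounds were applied to a genetically altered yeast strain carrying a cell-cycle control defect. Growth inhibition was scored against vehicle-treated controls.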

[6] = NCI Yeast Anticancer Drug Screen. Data for the mlh1 rad18 strain (AID 175); details: S. cerevisiae mlh1 rad18 strain growth inhibition; at 50.0 µM; stronger effect = higher value
Method in brief: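 Vehicle-treated cultures served as the reference for growth inhibition in a yeast strain carrying DNA damage repair alterations exposed to each compound.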

SMILES	growth inhibition [1]	growth inhibition [2]	growth inhibition [3]	growth inhibition [4]	growth inhibition [5]	growth inhibition [6]
CCN(CC)C(=O)CNC(=O)C(c1ccccc1)c1ccccc1	4.25%	-6.2%	1.4%	-9.7%	6.35%	-8.05%
COc1cc(Br)c(C=Nc2cccc3cc(OC)c(OC)cc23)cc1OC	-0.9%	-14.3%	-9.9%	20.4%	-27.1%	-15.9%
CCOc1cc2c(cc1O)/C(=N\O)C[C@@H]1[C@@H]2CC[C@]2(C)[C@@H](O)CC[C@@H]12	31.6%	13%	57.2%	20.6%	24.2%	-9.15%
Cc1cccc(N2CC3CC4C=CC3(C2)O4)c1 (centres undefined)	13.7%	7.65%	4.45%	-15.2%	22.1%	13.1%
CC(C)(C)N[P+](Cc1ccc(C[P+](NC(C)(C)C)(NC(C)(C)C)c2ccccc2)cc1)(NC(C)(C)C)c1ccccc1	-3.05%	-10.1%	-0.9%	-13.5%	-2.1%	5.45%
O=c1c2ccccc2c(=O)n2n1C1C=CC2C1	-5%	-7.15%	1.55%	-6.4%	4.5%	-4.55%
CCCCCCCCN(c1ccc(C(=O)NC(CCC(=O)OCC)C(=O)OCC)cc1)S(=O)(=O)c1ccc(C)cc1 (centres undefined)	-14.6%	-4.5%	-18.9%	-24.6%	-3.6%	-12.2%
Clc1ccc(C(CI)c2ccccc2Cl)cc1 (centres undefined)	10.8%	11.3%	12.3%	13.8%	27.9%	6.05%
Cc1cc(NC(=O)NCCCCCCNC(=O)Nc2cc(C)on2)no1	4.95%	1.2%	1.7%	-7.75%	14.6%	0.35%
COc1ccc(N(Cc2ccccc2)c2nn[nH]n2)cc1	13.9%	-18.4%	-3.3%	11.6%	-5.6%	-19.8%
ClCCc1ccccc1CC1=NCCc2ccccc21	18.6%	-26.4%	-23.7%	6.3%	-12.8%	54.8%
CC1(CCN2CCCC2)NC(=O)NC1=O (centres undefined)	15.9%	-20.3%	-5.25%	1.05%	3.4%	10.9%
CC(C)[C@@H]1CC[C@@H](C)C[C@H]1OC(=O)/C=C1\C(C(=O)O[C@@H]2C[C@H](C)CC[C@H]2C(C)C)[C@H]2C=C[C@@H]1O2 (some centres undefined)	-6.15%	-13.6%	-9.35%	-25.1%	-27.1%	6.5%
NC(CSS(=O)(=O)c1ccccc1)C(=O)O (centres undefined)	4%	-37.5%	-0.75%	0.5%	-10.6%	0.3%
COc1ccc(C(=O)c2ccccc2C(=O)c2ccc(OC)cc2)cc1	-22.1%	16.1%	-1.4%	-37.8%	-7.7%	6.95%
CC(=O)OC[C@]1(O)CC[C@@]23CC1C[C@@H]2CCC1C(C)(C)CCC[C@@]13C (some centres undefined)	81.5% (active)	41.6%	64.8%	71.6% (active)	67.7%	64.4%
CCCCCCCCC(=O)c1c(OC)oc(C=O)cc1=O	-0.5%	-22.8%	31.8%	26.2%	-19.6%	4%
CCC(C)c1cnc(CC(C)C)c(=O)[nH]1 (centres undefined)	8.9%	-44.2%	17.2%	4.85%	-9.6%	0.85%
CN(CCCO)CCCO	5.9%	-2.4%	0.7%	3.35%	1.85%	-0.85%
CC(=O)OC(C)c1cc2c(s1)C(=O)c1sccc1C2=O (centres undefined)	88.6% (active)	91% (active)	88.8% (active)	89% (active)	89.3% (active)	89.5% (active)

SMILES	growth inhibition [1]	growth inhibition [2]	growth inhibition [3]	growth inhibition [4]	growth inhibition [5]	growth inhibition [6]
c1ccc2c(c1)CCCN2c1nc(N2CCCC2)nc(N2CCOCC2)n1	-11.6%	-21.8%	4.4%	7.25%	5.45%	-8.25%
CC(=O)Nc1ccc2c(c1)Cc1cc(NC(C)=O)c(Cl)cc1-2	3.15%	11.9%	-1.45%	7.95%	-2.35%	-1.2%
CCCCCCCCCCCC(=O)Oc1c(Cl)cc(Cl)c(OC(=O)C(=O)Oc2c(Cl)cc(Cl)c(OC(=O)CCCCCCCCCCC)c2Cl)c1Cl	-26.1%	-21.9%	-11.2%	16.9%	-4.2%	-19.9%
CCCCCCCc1c(C)c2ccc(OC)cc2[nH]c1=O	-9.8%	-29.1%	-5.8%	-5%	-6.85%	-5.15%
Cc1c2ccn3c(=O)c4ccccc4cc3c2c(C)c2c1[nH]c1ccccc12	56.1%	15.2%	9.45%	16.7%	21.8%	26.6%
CCOC(=O)CN1C(=O)C(=O)N(c2ccc(OC)c3ccccc23)C1=O	-46.1%	-17.2%	-54.7%	-40%	-1.3%	-27.6%
Cc1cc2ccccc2c[n+]1CC(O)CBr (centres undefined)	-5.45%	7.05%	11.3%	-36.8%	-11.4%	5.9%
COC(=O)/C=C\C1(CC(C)C)N=C(c2ccccc2)OC1=O (centres undefined)	14.9%	25.1%	15.8%	11.2%	36.1%	26.8%
O=C(/C=C/C(=O)c1ccc(O)cc1)Oc1ccccc1	33.1%	-3.75%	1.1%	-15.3%	12.9%	18.1%
CC(C)NC(=O)OCc1c(COC(=O)NC(C)C)c(-c2ccc(Cl)c(Cl)c2)n2c1C[C@@H](O)C2	17.3%	20%	21.5%	38.4%	11.5%	-44.4%
O=C1CC[C@@H](NC(=O)Cc2ccccc2)C(=O)N1	-6.65%	-19.3%	-12.8%	-6.75%	2.25%	-9.1%
O=c1ccc(=O)n(-c2ccc(Cl)cc2)[nH]1	-8.1%	-21.8%	-12.7%	23.4%	-6%	-9.9%
O=C1N2Cc3c4ccc5c3CN3C(=O)N6Cc7c(ccc(c7CN1C6(c1ccccc1)C23c1ccccc1)OCCOCCOc1cc(Br)c(Br)cc1OCCOCCO4)OCCOCCOc1cc(Br)c(Br)cc1OCCOCCO5 (centres undefined)	-4.95%	8.95%	-3.45%	18.1%	-1.8%	-16.4%
CC1CC(C#N)=C2NCCCCN2C1=O (centres undefined)	-21.6%	-44.8%	-2.25%	3.65%	-7.9%	-14.3%
COc1cc(C2NC(=O)C(C)(C)O2)cc(OC)c1OC (centres undefined)	-2.05%	-9.85%	-8.75%	-17.8%	4.8%	-37%
CN(C)CC1CCC(CN(C)C)C(=O)C1=O (centres undefined)	-36%	-39.4%	-64.5%	-14.7%	-31.3%	-31.3%
CCN(CC)CCN1C(=O)c2c(c(-c3ccccc3)c3ccccc3c2-c2ccccc2)C1=O	21.6%	35.2%	21.6%	13.2%	27.4%	28%
O=C(O)/C=C/c1c2ccc(=O)c(O)c-2oc2c(O)c(O)ccc12	36.4%	24.4%	13.9%	-23.9%	10.2%	44.8%
Cc1cc2c(C(C)C)c(O)c(O)c(C=NCc3ccc(Br)cc3)c2c(O)c1-c1c(C)cc2c(C(C)C)c(O)c(O)c(C=NCc3ccc(Br)cc3)c2c1O	-5.6%	1.6%	26.6%	-22.1%	-9.15%	27.8%
